# Measurements reported in the supplement of paper PMC11732987, “Enantioselective OTUD7B fragment discovery through chemoproteomics screening and high-throughput optimisation” (Communications Chemistry, 2025).
# Unmarked numbers belong to inactive results.
# Tests used:
# Experiment in all cases: log2 ratio of Biotin-Ahx-Ub-VS probe labelling (fragment/DMSO); higher = less target engagement (more negative = stronger competition), active = hit call of the paper (q ≤ 0.05, log2 ratio ≤ -1)
# Details in all cases: compound concentration: 200 uM; treatment time: 3 h
# USP42 = target: T1, USP42 (UniProt Q9H9J4)
# T1 sequence (whole entry): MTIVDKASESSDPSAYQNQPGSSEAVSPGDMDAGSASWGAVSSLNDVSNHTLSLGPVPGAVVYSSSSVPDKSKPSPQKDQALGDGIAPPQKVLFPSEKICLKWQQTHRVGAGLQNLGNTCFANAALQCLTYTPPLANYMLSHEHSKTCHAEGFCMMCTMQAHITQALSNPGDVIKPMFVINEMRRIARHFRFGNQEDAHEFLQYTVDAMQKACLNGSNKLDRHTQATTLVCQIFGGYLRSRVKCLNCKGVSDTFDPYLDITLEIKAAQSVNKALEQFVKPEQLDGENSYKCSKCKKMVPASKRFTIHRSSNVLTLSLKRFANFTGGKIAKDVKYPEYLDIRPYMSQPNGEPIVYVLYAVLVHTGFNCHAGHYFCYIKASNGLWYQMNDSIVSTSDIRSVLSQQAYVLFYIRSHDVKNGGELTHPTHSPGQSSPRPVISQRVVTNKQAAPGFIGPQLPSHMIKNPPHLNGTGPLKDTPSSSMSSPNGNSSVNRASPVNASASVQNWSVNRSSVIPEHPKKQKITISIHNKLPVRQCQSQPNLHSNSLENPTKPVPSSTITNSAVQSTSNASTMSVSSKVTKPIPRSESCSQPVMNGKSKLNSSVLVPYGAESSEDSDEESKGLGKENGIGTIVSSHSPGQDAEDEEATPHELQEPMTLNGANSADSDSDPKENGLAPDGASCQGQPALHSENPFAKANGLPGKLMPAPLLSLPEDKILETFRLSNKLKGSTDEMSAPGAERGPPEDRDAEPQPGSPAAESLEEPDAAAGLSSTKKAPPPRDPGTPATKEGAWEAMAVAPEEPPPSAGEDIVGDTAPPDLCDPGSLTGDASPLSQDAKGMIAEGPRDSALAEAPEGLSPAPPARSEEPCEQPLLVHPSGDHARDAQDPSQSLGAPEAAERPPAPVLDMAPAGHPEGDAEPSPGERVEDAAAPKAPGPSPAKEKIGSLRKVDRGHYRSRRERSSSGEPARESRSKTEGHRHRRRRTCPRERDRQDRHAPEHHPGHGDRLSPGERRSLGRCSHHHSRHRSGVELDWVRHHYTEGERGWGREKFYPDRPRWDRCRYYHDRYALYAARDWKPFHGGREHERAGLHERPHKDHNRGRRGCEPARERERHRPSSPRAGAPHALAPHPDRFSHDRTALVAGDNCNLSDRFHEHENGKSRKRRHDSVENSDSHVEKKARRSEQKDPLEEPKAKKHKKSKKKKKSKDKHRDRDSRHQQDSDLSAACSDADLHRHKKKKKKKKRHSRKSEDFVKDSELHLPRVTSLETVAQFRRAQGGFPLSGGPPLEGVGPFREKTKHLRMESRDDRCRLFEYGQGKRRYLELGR
# Summary of the method: (§1)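 Labelled DUBs from HEK293T lysate were NeutrAvidin-enriched, digested with LysC and trypsin, and run by diaPASEF LC-MS/MS. Before that, each 495 µg sample in Tris/CHAPS/IGEPAL buffer with protease inhibitors was treated in triplicate with fragment at 200 µM or vehicle for 3 h, then with Biotin-Ahx-Ub-VS at 0.5 µM final for 1 h. Values are average log2 ratios of fragment over vehicle by unpaired t-test, based on global-median-normalised Spectronaut label-free quantities from proteins with ≥2 unique peptides.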
# USP46 = USP46 (UniProt P62068)
# USP46, sequence (P62068 whole entry): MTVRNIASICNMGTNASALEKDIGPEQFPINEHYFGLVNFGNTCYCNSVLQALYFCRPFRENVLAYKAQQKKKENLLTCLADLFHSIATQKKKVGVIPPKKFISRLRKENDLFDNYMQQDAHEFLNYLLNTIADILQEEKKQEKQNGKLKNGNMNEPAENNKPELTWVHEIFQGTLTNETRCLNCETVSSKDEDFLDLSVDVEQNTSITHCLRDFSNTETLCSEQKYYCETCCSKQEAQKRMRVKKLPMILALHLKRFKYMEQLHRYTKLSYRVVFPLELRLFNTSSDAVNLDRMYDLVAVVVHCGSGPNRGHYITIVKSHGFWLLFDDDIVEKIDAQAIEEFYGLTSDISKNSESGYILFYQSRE
# Summary of the method: as §1
# USP47 = target: T2, USP47 (UniProt Q96K76)
# T2 sequence (whole entry): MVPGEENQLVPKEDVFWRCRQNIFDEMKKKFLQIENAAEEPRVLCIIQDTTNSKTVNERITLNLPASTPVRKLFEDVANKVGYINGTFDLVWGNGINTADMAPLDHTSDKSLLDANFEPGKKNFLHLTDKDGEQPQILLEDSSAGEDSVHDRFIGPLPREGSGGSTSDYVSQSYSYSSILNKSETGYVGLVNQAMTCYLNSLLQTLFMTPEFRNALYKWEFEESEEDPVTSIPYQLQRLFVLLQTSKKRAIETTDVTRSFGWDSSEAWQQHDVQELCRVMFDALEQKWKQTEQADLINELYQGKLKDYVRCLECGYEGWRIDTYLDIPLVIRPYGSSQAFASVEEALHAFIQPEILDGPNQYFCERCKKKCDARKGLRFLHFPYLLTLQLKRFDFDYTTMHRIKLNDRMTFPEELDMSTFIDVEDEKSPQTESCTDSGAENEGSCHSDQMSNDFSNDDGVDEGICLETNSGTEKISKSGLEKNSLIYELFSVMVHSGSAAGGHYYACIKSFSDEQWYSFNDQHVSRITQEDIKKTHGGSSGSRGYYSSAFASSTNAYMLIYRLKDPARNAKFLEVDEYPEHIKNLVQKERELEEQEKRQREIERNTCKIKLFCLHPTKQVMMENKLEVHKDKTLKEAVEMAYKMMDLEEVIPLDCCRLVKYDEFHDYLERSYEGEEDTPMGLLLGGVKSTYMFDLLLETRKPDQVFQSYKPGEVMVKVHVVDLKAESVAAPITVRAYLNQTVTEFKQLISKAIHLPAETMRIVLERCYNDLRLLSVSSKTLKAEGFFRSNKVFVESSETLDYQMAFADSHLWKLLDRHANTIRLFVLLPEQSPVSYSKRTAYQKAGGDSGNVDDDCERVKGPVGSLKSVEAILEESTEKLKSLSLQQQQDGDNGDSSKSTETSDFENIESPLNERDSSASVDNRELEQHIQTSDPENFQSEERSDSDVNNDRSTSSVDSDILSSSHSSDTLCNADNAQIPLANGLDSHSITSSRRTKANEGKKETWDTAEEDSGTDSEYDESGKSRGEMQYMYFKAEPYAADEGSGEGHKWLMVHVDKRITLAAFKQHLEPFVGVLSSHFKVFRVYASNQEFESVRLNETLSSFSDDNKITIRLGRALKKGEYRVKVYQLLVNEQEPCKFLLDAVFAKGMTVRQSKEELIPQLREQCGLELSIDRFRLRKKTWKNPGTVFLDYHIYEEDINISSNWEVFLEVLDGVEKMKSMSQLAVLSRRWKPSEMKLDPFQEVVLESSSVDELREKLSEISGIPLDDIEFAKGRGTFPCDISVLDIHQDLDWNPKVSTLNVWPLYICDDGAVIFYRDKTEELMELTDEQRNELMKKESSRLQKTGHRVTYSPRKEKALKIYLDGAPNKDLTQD
# Summary of the method: as §1
# USP48 = target: T3, USP48 (UniProt Q86UV5)
# T3 sequence (whole entry): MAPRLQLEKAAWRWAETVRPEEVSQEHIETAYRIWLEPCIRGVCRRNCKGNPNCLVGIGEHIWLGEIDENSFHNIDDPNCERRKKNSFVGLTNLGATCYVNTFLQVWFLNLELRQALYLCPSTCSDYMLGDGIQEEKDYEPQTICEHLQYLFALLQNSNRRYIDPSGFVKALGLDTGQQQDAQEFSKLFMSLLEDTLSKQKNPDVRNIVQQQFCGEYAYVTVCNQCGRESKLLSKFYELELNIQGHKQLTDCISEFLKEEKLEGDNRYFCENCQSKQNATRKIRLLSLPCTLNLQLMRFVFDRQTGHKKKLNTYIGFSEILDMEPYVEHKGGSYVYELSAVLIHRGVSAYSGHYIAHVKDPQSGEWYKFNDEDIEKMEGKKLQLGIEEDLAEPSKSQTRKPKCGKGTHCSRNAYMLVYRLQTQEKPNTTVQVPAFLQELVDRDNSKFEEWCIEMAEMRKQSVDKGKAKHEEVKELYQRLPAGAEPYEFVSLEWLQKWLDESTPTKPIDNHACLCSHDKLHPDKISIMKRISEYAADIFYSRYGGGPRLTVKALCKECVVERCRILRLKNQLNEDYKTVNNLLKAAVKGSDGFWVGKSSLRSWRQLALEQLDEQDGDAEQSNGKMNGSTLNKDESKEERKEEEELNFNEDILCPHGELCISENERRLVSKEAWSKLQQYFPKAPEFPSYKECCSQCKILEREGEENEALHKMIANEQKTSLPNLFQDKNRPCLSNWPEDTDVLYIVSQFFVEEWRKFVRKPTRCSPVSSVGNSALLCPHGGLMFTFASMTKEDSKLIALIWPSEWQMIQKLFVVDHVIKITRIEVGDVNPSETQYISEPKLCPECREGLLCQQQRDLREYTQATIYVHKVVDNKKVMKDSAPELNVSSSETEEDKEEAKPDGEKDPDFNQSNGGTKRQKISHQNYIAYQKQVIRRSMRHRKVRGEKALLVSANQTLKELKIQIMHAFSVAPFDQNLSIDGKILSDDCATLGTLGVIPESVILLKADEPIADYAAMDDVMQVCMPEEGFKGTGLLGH
# Summary of the method: as §1
# USP5 = target: T4, USP5 (UniProt P45974)
# T4 sequence (whole entry): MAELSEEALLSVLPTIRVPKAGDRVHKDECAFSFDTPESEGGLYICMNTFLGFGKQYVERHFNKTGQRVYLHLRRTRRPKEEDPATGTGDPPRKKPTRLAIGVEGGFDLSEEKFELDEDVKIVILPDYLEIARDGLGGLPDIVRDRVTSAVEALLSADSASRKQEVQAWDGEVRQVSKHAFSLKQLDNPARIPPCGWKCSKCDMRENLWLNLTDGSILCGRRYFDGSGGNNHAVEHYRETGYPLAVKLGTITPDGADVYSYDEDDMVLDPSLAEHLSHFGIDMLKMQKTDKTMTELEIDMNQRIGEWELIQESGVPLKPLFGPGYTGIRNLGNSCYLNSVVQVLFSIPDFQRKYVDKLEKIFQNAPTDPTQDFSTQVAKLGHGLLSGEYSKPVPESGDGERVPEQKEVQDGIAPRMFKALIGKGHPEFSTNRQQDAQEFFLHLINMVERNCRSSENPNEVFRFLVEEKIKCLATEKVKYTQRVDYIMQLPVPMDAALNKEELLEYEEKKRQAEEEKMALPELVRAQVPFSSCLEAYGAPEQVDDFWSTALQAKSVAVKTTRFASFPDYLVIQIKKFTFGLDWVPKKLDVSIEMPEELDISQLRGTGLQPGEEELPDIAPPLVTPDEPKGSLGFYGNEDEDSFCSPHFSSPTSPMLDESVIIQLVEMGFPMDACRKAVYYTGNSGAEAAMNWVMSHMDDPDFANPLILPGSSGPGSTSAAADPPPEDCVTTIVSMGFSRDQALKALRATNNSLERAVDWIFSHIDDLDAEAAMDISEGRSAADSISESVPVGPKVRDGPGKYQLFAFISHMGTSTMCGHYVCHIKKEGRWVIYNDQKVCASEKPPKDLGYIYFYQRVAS
# Summary of the method: as §1
# USP54 = USP54 (UniProt Q70EL1)
# USP54, sequence (Q70EL1 whole entry): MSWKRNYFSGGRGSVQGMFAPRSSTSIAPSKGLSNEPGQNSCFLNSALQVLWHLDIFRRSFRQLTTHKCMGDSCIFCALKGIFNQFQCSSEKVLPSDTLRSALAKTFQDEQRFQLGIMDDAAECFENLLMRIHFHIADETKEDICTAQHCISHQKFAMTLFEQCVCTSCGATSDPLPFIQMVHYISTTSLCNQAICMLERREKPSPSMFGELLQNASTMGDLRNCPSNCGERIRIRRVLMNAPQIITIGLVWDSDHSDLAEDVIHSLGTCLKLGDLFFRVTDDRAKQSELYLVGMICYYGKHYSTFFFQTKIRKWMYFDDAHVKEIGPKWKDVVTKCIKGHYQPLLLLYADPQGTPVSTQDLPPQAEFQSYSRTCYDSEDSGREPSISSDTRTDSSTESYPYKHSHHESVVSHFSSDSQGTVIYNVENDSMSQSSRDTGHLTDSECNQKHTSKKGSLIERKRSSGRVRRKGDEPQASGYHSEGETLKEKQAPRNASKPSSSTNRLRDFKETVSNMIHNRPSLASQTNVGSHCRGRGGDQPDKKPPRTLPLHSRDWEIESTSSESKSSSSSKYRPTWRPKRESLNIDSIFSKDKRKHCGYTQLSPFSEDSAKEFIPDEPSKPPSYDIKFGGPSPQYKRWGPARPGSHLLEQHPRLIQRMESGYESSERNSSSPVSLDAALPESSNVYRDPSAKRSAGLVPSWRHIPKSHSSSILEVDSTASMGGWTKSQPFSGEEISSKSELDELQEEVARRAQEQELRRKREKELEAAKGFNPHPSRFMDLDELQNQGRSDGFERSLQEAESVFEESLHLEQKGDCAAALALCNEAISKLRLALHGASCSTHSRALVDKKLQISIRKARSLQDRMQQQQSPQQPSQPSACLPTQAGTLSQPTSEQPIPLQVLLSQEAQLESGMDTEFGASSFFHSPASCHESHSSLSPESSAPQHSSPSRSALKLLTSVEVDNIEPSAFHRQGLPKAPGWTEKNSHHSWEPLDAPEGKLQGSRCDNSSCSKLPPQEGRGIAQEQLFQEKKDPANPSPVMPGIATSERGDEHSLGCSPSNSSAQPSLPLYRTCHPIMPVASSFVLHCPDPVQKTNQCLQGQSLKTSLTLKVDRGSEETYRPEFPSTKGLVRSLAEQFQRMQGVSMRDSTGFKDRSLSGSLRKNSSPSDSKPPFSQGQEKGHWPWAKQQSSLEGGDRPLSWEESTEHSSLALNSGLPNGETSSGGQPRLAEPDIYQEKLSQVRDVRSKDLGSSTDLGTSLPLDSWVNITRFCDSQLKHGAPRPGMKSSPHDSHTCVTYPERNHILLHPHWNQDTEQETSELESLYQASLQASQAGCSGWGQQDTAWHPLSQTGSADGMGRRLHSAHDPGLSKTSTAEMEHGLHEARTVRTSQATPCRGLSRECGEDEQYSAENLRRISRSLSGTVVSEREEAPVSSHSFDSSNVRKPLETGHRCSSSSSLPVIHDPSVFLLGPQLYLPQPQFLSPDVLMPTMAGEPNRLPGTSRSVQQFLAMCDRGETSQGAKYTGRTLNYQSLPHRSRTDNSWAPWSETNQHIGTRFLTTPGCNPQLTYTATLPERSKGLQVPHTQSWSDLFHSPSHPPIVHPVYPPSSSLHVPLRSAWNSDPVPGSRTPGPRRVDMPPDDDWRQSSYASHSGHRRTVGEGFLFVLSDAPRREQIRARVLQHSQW
# Summary of the method: as §1
# USP7 = USP7 (UniProt Q93009)
# USP7, sequence (Q93009 whole entry, looked up): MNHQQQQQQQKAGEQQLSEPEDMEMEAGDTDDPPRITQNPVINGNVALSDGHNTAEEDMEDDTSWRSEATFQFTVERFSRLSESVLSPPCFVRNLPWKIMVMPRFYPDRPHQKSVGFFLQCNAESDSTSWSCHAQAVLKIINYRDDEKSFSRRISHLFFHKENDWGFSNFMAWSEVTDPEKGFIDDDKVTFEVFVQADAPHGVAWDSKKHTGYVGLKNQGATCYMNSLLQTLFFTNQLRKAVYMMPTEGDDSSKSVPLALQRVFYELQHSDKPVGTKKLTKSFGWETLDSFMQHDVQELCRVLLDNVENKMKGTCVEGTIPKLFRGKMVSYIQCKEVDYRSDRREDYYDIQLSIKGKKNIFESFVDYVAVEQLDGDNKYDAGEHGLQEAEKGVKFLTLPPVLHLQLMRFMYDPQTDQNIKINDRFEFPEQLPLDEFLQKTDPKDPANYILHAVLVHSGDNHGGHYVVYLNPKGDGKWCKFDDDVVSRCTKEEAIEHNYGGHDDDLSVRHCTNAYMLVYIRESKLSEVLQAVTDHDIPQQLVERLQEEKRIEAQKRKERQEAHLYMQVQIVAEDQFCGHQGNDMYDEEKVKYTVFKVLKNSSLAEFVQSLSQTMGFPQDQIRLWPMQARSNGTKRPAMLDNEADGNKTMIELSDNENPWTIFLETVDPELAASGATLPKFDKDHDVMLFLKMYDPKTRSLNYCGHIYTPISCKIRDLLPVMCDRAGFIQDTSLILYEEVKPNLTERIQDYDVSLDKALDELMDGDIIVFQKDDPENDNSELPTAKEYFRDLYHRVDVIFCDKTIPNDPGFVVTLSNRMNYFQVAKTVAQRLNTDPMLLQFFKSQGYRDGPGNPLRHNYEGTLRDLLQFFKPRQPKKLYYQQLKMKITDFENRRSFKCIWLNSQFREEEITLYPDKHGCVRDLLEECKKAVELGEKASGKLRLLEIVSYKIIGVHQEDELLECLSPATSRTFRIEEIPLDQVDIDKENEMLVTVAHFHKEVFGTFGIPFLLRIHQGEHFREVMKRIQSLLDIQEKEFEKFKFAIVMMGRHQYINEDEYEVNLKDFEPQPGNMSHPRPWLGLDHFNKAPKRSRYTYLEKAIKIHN
# Summary of the method: as §1
# USP8 = target: T5, USP8 (UniProt P40818)
# T5 sequence (whole entry): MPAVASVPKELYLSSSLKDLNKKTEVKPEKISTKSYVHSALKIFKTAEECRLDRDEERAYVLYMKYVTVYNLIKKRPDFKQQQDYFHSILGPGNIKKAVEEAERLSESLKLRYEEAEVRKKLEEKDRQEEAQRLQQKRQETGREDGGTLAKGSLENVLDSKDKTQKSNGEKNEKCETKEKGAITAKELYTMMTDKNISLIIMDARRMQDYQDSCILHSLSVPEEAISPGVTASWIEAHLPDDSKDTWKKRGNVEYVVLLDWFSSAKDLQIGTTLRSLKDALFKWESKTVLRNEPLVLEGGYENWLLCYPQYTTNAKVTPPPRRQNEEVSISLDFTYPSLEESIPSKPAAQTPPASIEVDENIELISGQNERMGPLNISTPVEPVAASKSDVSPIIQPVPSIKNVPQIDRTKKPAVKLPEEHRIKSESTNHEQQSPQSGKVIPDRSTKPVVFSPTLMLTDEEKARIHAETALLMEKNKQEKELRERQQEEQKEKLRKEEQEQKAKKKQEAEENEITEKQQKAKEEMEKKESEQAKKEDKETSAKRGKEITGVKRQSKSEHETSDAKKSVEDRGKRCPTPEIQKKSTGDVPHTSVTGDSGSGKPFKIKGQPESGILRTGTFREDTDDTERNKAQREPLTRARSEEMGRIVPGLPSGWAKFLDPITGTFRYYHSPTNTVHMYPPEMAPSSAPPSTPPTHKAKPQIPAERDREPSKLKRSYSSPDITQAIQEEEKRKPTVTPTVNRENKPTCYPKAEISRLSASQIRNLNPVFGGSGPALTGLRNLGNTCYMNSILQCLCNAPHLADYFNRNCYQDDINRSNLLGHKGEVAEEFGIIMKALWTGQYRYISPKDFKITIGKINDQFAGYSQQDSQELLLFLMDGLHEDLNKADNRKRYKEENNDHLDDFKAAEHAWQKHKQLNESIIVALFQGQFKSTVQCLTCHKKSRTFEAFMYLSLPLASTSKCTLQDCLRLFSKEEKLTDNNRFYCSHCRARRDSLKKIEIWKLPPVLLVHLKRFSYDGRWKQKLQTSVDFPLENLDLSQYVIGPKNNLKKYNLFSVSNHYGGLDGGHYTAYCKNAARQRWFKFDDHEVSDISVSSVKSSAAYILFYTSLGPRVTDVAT
# Summary of the method: as §1
# USP9X = USP9X (UniProt Q93008)
# Summary of the method: as §1
# UniProt O00487 = target: UniProt O00487
# UniProt O00487, sequence (O00487 whole entry): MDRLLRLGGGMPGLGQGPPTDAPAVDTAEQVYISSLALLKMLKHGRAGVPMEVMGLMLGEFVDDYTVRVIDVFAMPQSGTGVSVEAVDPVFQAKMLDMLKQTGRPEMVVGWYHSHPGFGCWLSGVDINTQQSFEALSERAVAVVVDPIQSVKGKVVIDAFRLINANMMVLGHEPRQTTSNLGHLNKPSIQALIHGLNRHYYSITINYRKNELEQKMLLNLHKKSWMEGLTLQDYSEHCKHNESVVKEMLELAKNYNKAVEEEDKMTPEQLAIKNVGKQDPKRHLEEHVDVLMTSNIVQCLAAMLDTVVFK
# Summary of the method: as §1
compound,measurement,setting,value
Cc1ccccc1OCC(=O)N1CCN(C(=O)CCl)CC1,log2 ratio of Biotin-Ahx-Ub-VS probe labelling,USP42,0.258
same,log2 ratio of Biotin-Ahx-Ub-VS probe labelling,USP46,-0.329
same,log2 ratio of Biotin-Ahx-Ub-VS probe labelling,USP47,-1.19 (active)
same,log2 ratio of Biotin-Ahx-Ub-VS probe labelling,USP48,-0.356
same,log2 ratio of Biotin-Ahx-Ub-VS probe labelling,USP5,0.0461
same,log2 ratio of Biotin-Ahx-Ub-VS probe labelling,USP54,-0.923
same,log2 ratio of Biotin-Ahx-Ub-VS probe labelling,USP7,-0.701
same,log2 ratio of Biotin-Ahx-Ub-VS probe labelling,USP8,0.0472
same,log2 ratio of Biotin-Ahx-Ub-VS probe labelling,USP9X,-0.0136
same,log2 ratio of Biotin-Ahx-Ub-VS probe labelling,UniProt O00487,0.0797
